The whole screen tested about 2,400 compounds, of which about 220 (9.2%) were called active. The sample holds actives, similar compounds and a random draw of the others, so the mix is not that of the screen. Values without a mark were called inactive.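 The calls were made as follows: active = signal change above the mean of dofetilide-free buffer controls plus 3 SD, so a positive margin; inactive = the rest.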

This assay can be described thus: thallium signal changes without hERG – cell-based, CHO-K1 parental line, FluxOR thallium flux, counter-screen for hERG block protection project, confirmation (AID 1839).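 Also: compounds applied alone with no dofetilide to cells lacking hERG.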 The conditions noted are these: CHO-K1 parental cells, FluxOR thallium flux fluorescence; at 10 µM.
With `C[n+]1ccccc1/C=C/c1c(F)cccc1F`, the signal change vs control minus 3*SD hit threshold (margin above threshold, higher = more increase) was -21.1%.

In the case of `S=c1nc(-c2ccc(Br)cc2)[nH]c2ccccc12`, the signal change vs control minus 3*SD hit threshold (margin above threshold, higher = more increase) was 53.6% (active).

In the case of `CC1CCC(n2c(=S)[nH]c3ccccc3c2=O)CC1` (configuration not stated), the signal change vs control minus 3*SD hit threshold (margin above threshold, higher = more increase) is 23.6% (active). Under `COc1ccc(NC(=S)Nc2ccccn2)cc1` stands -35.9%. The same measure for `CCCCC(=O)Nc1ccc(NCc2ccc(C)s2)cc1`: -5.7%. The same measure for `S=c1[nH]c2ccccc2c2ccccc12`: -25%; for `COCCNC(=O)C1CCN(S(=O)(=O)N2CCC3(CC2)OCCO3)CC1`: -40.3%.

On to `COc1ccc(N(C(=O)c2ccco2)S(=O)(=O)c2cccs2)cc1`, for which the signal change vs control minus 3*SD hit threshold (margin above threshold, higher = more increase) was -26.1%. Under `CCOc1ccc2nc(N3C(=O)/C(=C/c4ccc(Cl)cc4)NC3=S)sc2c1` stands -25%. The same measure for `O=C(COc1coc(CN2CCc3ccccc3C2)cc1=O)Nc1cccc(Cl)c1`: -31.3%; for `Cc1ccc(S(=O)(=O)N(C)C)cc1NC(=S)NC(C)CCCC(C)C` (configuration not stated): -30.7%; for `CCOC(=O)c1sc(NC(=S)NC(=O)c2ccco2)nc1C`: -14.4%. As to `O=C(NC(=S)Nc1cccnc1)c1cc2ccccc2o1`, the signal change vs control minus 3*SD hit threshold (margin above threshold, higher = more increase) is -7.1%.

As for `O=C(Cc1cccs1)Nn1c(Cc2cccs2)nc2ccccc2c1=O`, the signal change vs control minus 3*SD hit threshold (margin above threshold, higher = more increase) is -15.1%.

As for `O=C1OCCC1Sc1nc2ccccc2c(=O)n1Cc1ccc(F)cc1` (configuration not stated), the signal change vs control minus 3*SD hit threshold (margin above threshold, higher = more increase) was -13.7%. Under `CC(=O)N1c2ccc(N=Cc3cc(Br)cc(Br)c3O)cc2CC1C` (configuration not stated) stands 1.6% (active); under `Cc1ccc(-c2cc(-c3n[nH]c(=S)o3)c3ccccc3n2)cc1`, -2.6%.

For the molecule `COc1cccc(OC)c1C(=O)NC(=S)N1CCN(c2ccc(C(F)(F)F)cc2[N+](=O)[O-])CC1`, the signal change vs control minus 3*SD hit threshold (margin above threshold, higher = more increase) was -46.3%. Under `C/C(=N\Nc1nc(C)c(C)s1)c1ccc([N+](=O)[O-])cc1` stands -17.3%; under `COc1ccc(/C=C/c2cc(=O)c3cc(Cl)ccc3o2)cc1`, -32.9%. Under `COc1ccc(OC)c(NC(=O)COC(=O)c2ccc(-n3cnnn3)cc2)c1` stands -34.5%. With `CCC1=NN(C(=O)c2ccc(Cl)cc2)C(O)(c2ccc(C)cc2)C1` (configuration not stated), the signal change vs control minus 3*SD hit threshold (margin above threshold, higher = more increase) is -25.9%. Turning to `CCc1cc(=O)[nH]c(SCc2ccc(C)cc2)n1`, the signal change vs control minus 3*SD hit threshold (margin above threshold, higher = more increase) was -28.5%. Turning to `O=C1NCC(=O)N2C(c3ccccc3)c3[nH]c4ccccc4c3C[C@@H]12` (some centres not stated), the signal change vs control minus 3*SD hit threshold (margin above threshold, higher = more increase) was -28.2%. The same measure for `Cc1cc(NC(=O)CCCn2cnc([N+](=O)[O-])n2)no1`: -28.2%. The same measure for `CCOC(=O)c1sc2ncnc(NCc3ccco3)c2c1C`: 1.7% (active). The same measure for `CCCn1c(SC(C)C(=O)N2CCOCC2)nc2ccc(Br)cc2c1=O` (configuration not stated): -28.1%. Turning to `CC(=O)Cn1c(=O)c2c(nc3n2CCCN3Cc2ccccc2)n(C)c1=O`, the signal change vs control minus 3*SD hit threshold (margin above threshold, higher = more increase) is -25.8%. Under `Cc1c(OC(C)C(=O)NCCN2CCOCC2)ccc2c3c(c(=O)oc12)CCC3` (configuration not stated) stands -28.3%; under `CCOC(=O)c1c(NS(=O)(=O)Cc2ccccc2)sc2c1CCCC2`, -0.7%. As for `O=C(COc1cccc(-n2cnnn2)c1)Nc1ccc([N+](=O)[O-])cc1`, the signal change vs control minus 3*SD hit threshold (margin above threshold, higher = more increase) is -25.2%. For `CCC(Cc1ccccc1)n1c(=S)[nH]c2ccccc2c1=O` (configuration not stated), the signal change vs control minus 3*SD hit threshold (margin above threshold, higher = more increase) is -32.2%. The same measure for `Cc1ccccc1C(=O)Nc1nc(=S)ss1`: 9.5% (active). The same measure for `Cc1cccc(C(=O)NC(=S)N(C)C2CCCCC2)c1`: -9.9%; for `O=C(Nc1cccnc1)c1ccc(COc2cc(Cl)ccc2Cl)o1`: -33.5%. Under `C=CCN(c1ccc(Cl)cc1)S(=O)(=O)c1cccc(C(=O)O)c1` stands -22.9%; under `CC1=NN(C(=O)c2ccc(Cl)cc2)C(O)(c2ccccc2)C1` (configuration not stated), -21.7%; under `COc1ccc(/C(C)=N/Nc2ccc(C(=O)O)cc2)c(OC)c1`, -36.2%.

For `CCN(CCCn1c(=S)[nH]c2ncccc2c1=O)c1ccccc1`, the signal change vs control minus 3*SD hit threshold (margin above threshold, higher = more increase) is -29.7%. Take `CC1(C)Cc2c(sc3[nH]c(=S)n(Cc4ccccc4)c(=O)c23)CO1`: the signal change vs control minus 3*SD hit threshold (margin above threshold, higher = more increase) is -22.2%. The same measure for `Cc1ccc(/C=C(\NC(=O)c2ccccc2)C(=O)N2CCCCC2)cc1`: -35.4%; for `CC(NC(=O)C1CCN(S(=O)(=O)c2cccc3cccnc23)CC1)c1ccccc1` (configuration not stated): -31.3%. Turning to `Cc1[nH]n2c(=O)cc(C(C)(C)C)nc2c1-c1ccccc1`, the signal change vs control minus 3*SD hit threshold (margin above threshold, higher = more increase) is -21.1%. The same measure for `CCc1ccc(S(=O)(=O)NC(=S)NC2CCCCC2)cc1`: 1.9% (active); for `COc1ccc(C(=O)NNC(=O)C(=O)Nc2ccc(C)c(Cl)c2)cc1`: -14.1%; for `NC(=O)C1CCN(C(=O)c2cc3c(s2)CCCC3)CC1`: -20.8%.

As to `CCCCN(CCCC)C(=S)NC(=O)c1ccccc1Cl`, the signal change vs control minus 3*SD hit threshold (margin above threshold, higher = more increase) is 39.6% (active). Under `CSc1cccc(NC(=O)CN2C(=O)c3ccccc3S2(=O)=O)c1` stands -50.6%; under `c1ccc(-c2ccc(-c3ccncn3)cc2)cc1`, -28.8%; under `NC(=O)CSc1nc2ccccc2c(=O)n1CCc1ccccc1`, -28.3%. The same measure for `CCOC(=O)C1=C(c2ccccc2)NC(=O)NC1c1ccc(O)c(Cl)c1` (configuration not stated): -23.2%; for `O=C(NC(=S)NCc1ccc(-c2nc3ccccc3s2)cc1)c1ccco1`: -21.2%; for `Cc1nc(-c2nc(-c3c(C(=O)NNC(=O)c4ccc(Cl)cc4)noc3C)cs2)cs1`: -33.4%. As to `O=C(CCc1ccccc1)Nc1nccs1`, the signal change vs control minus 3*SD hit threshold (margin above threshold, higher = more increase) was -33.8%.

On to `COc1ccc(OC)c(NC(=S)NC(=O)c2ccc(Br)o2)c1`, for which the signal change vs control minus 3*SD hit threshold (margin above threshold, higher = more increase) is -21.4%. The same measure for `Cc1c(C#N)c(O)[nH]c(=O)c1N=Nc1ccc(Br)cc1C(=O)O`: -28.4%; for `Cn1c(=S)[nH]c2scc(-c3cccs3)c2c1=O`: 27.9% (active).

Consider `Cc1ccccc1Cc1c(C)nc2c(C(=O)NCc3ccc4c(c3)OCO4)cnn2c1C`, for which the signal change vs control minus 3*SD hit threshold (margin above threshold, higher = more increase) is -30.9%.

Consider `O=c1c2cc(Br)ccc2nc(-c2ccc(Cl)cc2)n1O`, for which the signal change vs control minus 3*SD hit threshold (margin above threshold, higher = more increase) is 48.2% (active). Under `Cc1ccc(NC(=O)C(=O)NNC(=O)c2cccs2)cc1` stands 27.4% (active); under `COc1cccc2sc(Nc3nnc(-c4cccs4)o3)nc12`, 14.3% (active). With `Cc1ccc(S(=O)(=O)c2nnn3c2nc(N2CCOCC2)c2ccccc23)c(C)c1`, the signal change vs control minus 3*SD hit threshold (margin above threshold, higher = more increase) was -25.3%.
